High-throughput results (PubChem BioAssay)
Shown are actives, neighbours in structure and some others; about 2.1% of the full set was active somewhere.
ADAM17 inh = inhibitors of human ADAM17; hit rate 0.83% among 370,000; inhibition, % at 6.95 µM; P78536; recombinant ADAM17, EDANS/DABCYL FRET peptide cleavage;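 active = inhibition above the mean of compounds lying between control limits plus 3 SD, set per campaign, cut at about 8.5% in these data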
PLC-gamma1 inh = inhibitors of human phospholipase C gamma1; P19174; purified PLC-gamma1, fluorogenic substrate, fluorescence; inhibition, % at 12.2 µM; hit rate 0.84% among 370,000; in the data active = inhibition above about 9.5%
ADAM10 inh = inhibits human ADAM10 | inhibition, % at 7 µM | hit rate 0.62% among 370,000 | recombinant ADAM10, EDANS/DABCYL FRET peptide cleavage, 3 h;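 active = inhibition above a per-campaign cutoff equal to the mean of compounds falling between control-based bounds plus 3 SD, cut at about 20% in these data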
Target sequence (O14672 214-748 limits assumed): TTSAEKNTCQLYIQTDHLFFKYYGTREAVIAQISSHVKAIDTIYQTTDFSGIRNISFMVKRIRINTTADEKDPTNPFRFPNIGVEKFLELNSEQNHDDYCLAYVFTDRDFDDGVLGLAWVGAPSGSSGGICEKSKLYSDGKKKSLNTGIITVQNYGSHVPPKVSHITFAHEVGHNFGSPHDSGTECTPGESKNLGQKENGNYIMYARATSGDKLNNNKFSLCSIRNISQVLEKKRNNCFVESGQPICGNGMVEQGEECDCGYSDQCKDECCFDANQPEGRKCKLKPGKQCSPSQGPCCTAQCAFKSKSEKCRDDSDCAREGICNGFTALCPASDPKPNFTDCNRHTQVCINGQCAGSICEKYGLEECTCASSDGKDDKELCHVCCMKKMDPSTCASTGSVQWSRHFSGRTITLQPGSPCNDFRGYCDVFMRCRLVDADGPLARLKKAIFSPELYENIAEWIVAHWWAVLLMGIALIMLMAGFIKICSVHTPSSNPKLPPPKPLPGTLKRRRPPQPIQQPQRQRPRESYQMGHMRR
PLCb3 inh = blocks human PLC-beta3 enzyme activity; Q01970; Purified PLC-beta3, fluorogenic substrate, fluorescence; inhibition, % at 12.2 µM; hit rate 0.18% among 370,000; AID 720704; in the data active = inhibition above about 11%
Rce1 inhib = blocks yeast Ras-converting enzyme; Q03530; yeast membranes, quenched prenylated peptide cleavage fluorescence; calls only; hit rate 0.27% among 290,000;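 active = fall in fluorescence gain of 50% or more versus controls, with final raw signal at or below 3038400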
ADAM10 confirm = human ADAM10 inhibition, confirmation; shares compounds with ADAM10 inh; ADAM10 QFRET peptide cleavage, EDANS fluorescence; inhibition, % at 6.95 µM; hit rate 1% among 2,100;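 active = inhibition above about 20% chosen separately for each screening run, limit read from the data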
ADAM17 counter = inhibits human ADAM17 in ADAM10 exosite counter-screen | shares compounds with ADAM10 inh | ADAM17 QFRET peptide cleavage, EDANS fluorescence | inhibition, % at 6.95 µM | hit rate 0.5% among 2,100;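 active = mean triplicate inhibition above the solvent-only control wells' mean plus 3 SD, cut at about 12% in these data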
A number is an active result; n = inactive; u = inconclusive; x = no result given; + = active, no number; ! = a repeat was not active.

SMILES | ADAM17 inh | PLC-gamma1 inh | ADAM10 inh | PLCb3 inh | Rce1 inhib | ADAM10 confirm | ADAM17 counter
COC(=O)c1ccc(-c2cc3onc(-c4ccccc4)c3c(=O)n2C)cc1 | n | n | 71 | n | x | 25 | n
O=C(Nc1ccccc1-c1nc2ccccc2[nH]1)c1ccc(N2C(=O)CCC2=O)cc1 | n | n | n | n | + | x | x
Cc1ccc(S(=O)(=O)N2CCCC2)cc1C(=O)NCCOc1ccccc1 | n | n | n | n | x | x | x
Cc1cccc(C(=O)NC(=S)N2CCN(C(=S)NC(=O)c3cccc(C)c3)CC2)c1 | n | n | 24 | n | n | n | n
CC(C)(C)c1csc(NC(=O)C2COc3ccccc3O2)n1 (configuration not stated) | n | n | n | n | n | x | x
COc1ccc(-c2ccc(C(=O)NCc3ccc(N(C)C)cc3)c3occc23)c(C)c1 | n | n | n | n | x | x | x
CSc1ccc(OC2CCCCC2NS(=O)(=O)c2ccc(Cl)cc2)cc1 (configuration not stated) | n | n | 28.2 | n | u | n | n
CN(C)Cc1c(C(C)(C)O)[nH]c2ccccc12 | n | n | n | n | x | x | x
Nn1c(SCC(=O)Nc2ccc(OCc3ccccc3)cc2)nnc1-c1cc(-c2ccccc2)n[nH]1 | n | n | n | n | x | x | x
COc1ccc(-c2nc(CC(=O)O)cs2)cc1 | n | n | n | n | n | x | x
C=CCn1c(NCc2cc(C)ccc2O)nc2ccccc21 | n | n | n | n | n | x | x
O=C(CCNC(=O)c1ccccc1Cl)Nc1cc(C(F)(F)F)ccc1Cl | n | n | n | n | n | x | x
O=S(=O)(NCc1cccc(C(F)(F)F)c1)NCc1ccccc1F | n | n | 20 | n | n | n | n
Cc1ccc(C(C(=O)NC(C)(C)C)N(CC2CCCO2)C(=O)c2csnn2)cc1 (configuration not stated) | n | n | n | n | n | x | x
C[C@@H]1ON(C)[C@H]2C[C@H]3c4cc(-c5ccc(F)cc5)ccc4CCN3C[C@@H]12 | n | n | n | n | x | x | x
OC(c1ccccc1)(c1nc(/C=C/c2ccccc2)cs1)C(F)(F)F (configuration not stated) | n | n | 21.0 | n | x | n | n
O=C(CSc1nnc(-c2ccccn2)n1-c1ccccc1)Nc1ccc2c(c1)OCCO2 | n | n | n | n | x | x | x
CCOC(=O)C1=CCC(c2ccccc2)N(S(C)(=O)=O)C1 (configuration not stated) | n | n | n | n | x | x | x
CCOC(=O)C(=CNc1ccc2c(c1)c1ccccc1n2CC)C(=O)OCC | n | n | n | n | n | x | x
CCOC(=O)[C@@H]1[C@H]2COc3ccc(Br)cc3[C@H]2N2C(=O)N(c3ccc(F)cc3)C(=O)[C@]12C | n | n | 24.7 | n | n | n | n
CCC1(c2ccccc2)NC(=O)N(CC(=O)N(CC(=O)Nc2ccccc2C(F)(F)F)Cc2ccco2)C1=O (configuration not stated) | n | n | 81 | n | n | n | n
Cc1cccc(COCC(Cc2ccccc2)N2CCN(C(=O)c3cccc(C)c3)CCC2=O)c1 (configuration not stated) | n | n | n | n | n | x | x
C=CCNc1nc(C(=O)OCC(=O)Nc2c(Cl)cccc2C(F)(F)F)cs1 | n | n | n | n | n | x | x
O=S(=O)(NC1CCCCC1Oc1ccccc1)c1ccc(Cl)cc1 (configuration not stated) | n | n | n | n | n | x | x
N#Cc1ccc(CN(Nc2ccccc2)c2ccccc2)cc1 | n | n | 27 | n | x | n | n
SMILES | ADAM17 inh | PLC-gamma1 inh | ADAM10 inh | PLCb3 inh | Rce1 inhib | ADAM10 confirm | ADAM17 counter
CCOC(=O)c1c(NC(=O)CSc2n[nH]c(-c3ccco3)n2)sc(C)c1C | n | n | 22.4 | n | n | n | n
O=C(NNC(=O)c1cc(-c2ccc(Cl)cc2)nc2ccccc12)c1csc(N2CCOCC2)n1 | n | n | 28.7 | n | n | n | n
Cc1cc(C)cc(NC(=O)C2CCN(S(=O)(=O)c3ccc4c(c3)NC(=O)C(C)S4)CC2)c1 (configuration not stated) | n | n | n | n | n | x | x
CCN(CC)Cc1c(O)ccc2c(=O)c(-c3ccccc3OC)coc12 | n | n | n | n | + | x | x
Cc1ccc(C(=O)c2nc3c(n2O)CCCC3)cc1 | n | n | n | n | n | x | x
CCOC(=O)c1c(C)[nH]c(C)c1S(=O)(=O)NCCN1CCN(c2cc(Cl)ccc2C)CC1 | 12.0 | n | 24.2 | n | n | n | n
O=S1(=O)C[C@H](N2CC[C@@H](O)C2)[C@@H](COCc2ccccc2)N1 | n | n | n | n | x | x | x
Cc1ccc(C2(c3ccccc3)NC(=O)N(CC(=O)NCc3ccccc3)C2=O)cc1C (configuration not stated) | n | n | 23 | n | x | n | n
COc1ccc(N2CCN(C(=O)CN(c3ccc(OC)cc3)S(=O)(=O)c3ccccc3)CC2)cc1 | n | n | 21 | n | n | n | n
CC[C@]12c3[nH]c4ccc(Cl)cc4c3CCN1C(=O)[C@@H](CC(=O)NCc1cccc(C(F)(F)F)c1)C[C@@H]2C(=O)N1CCN(C(=O)c2ccco2)CC1 | n | n | 23.3 | n | x | n | n
CCOC(=O)c1ccc(NC(=S)N2CCN(C)CC2)cc1 | n | n | n | n | n | x | x
Cc1nc(CNS(=O)(=O)c2ccc3ccccc3c2)cs1 | n | n | n | n | n | x | x
Fc1ccc(CNc2nc(-c3ccccc3)nc3ccccc23)cc1 | n | n | n | n | n | x | x
O=C(NCc1ccccc1)[C@@H]1CCCN1C(=O)[C@H]1CCCN1C(=O)c1cc(F)cc(F)c1 | n | n | n | n | x | x | x
Cc1cccc(C)c1-c1ccc(CN2C(CC(C)C)C(=O)N(Cc3cn(CCO)nn3)CCS2(=O)=O)cc1 (configuration not stated) | n | n | 22.2 | n | x | n | n
Cc1ccccc1C(=O)NC(=S)Nc1ccc(Cc2ccncc2)cc1 | n | n | n | n | n | x | x
Cc1cccc(-c2noc(CNC(=O)c3ccc4c(c3)OCO4)n2)c1 | n | n | 22.7 | n | n | n | n
O=S1(=O)c2ccc(N3CCSCC3)cc2Oc2ccccc2CN1Cc1cn(Cc2ccc(C(F)(F)F)cc2)nn1 | n | n | 19.9 | n | x | n | n
O=C(Cc1noc2ccccc12)NNC(=S)Nc1ccccc1 | n | n | 20 | n | n | n | n
C=CCN(C)CC/C=C1\c2ccccc2CSc2ccccc21 | n | n | n | n | n | x | x
CCCN(C(=O)CCNC(=O)Cn1cnc2ccccc2c1=O)c1cccc(Cl)c1 | x | x | x | x | n | x | x
CCOC(=O)N1CCN(C(=O)C[C@H]2C[C@@]3(C(=O)OC)C(=C[C@H](COCc4ccccc4)O[C@@H]3C)N(Cc3ccc4c(c3)OCO4)C2=O)CC1 | n | n | n | n | x | x | x
Oc1ccc(C[C@H]2CNC(=S)N2C[C@H]2CCCN2C[C@H](Cc2ccccc2)N2C[C@H](Cc3ccc(O)cc3)N(CCc3ccccc3)C2=S)cc1 | n | n | 28 | n | x | n | n
O=C(c1cccc(Cl)c1)N1CCC(=O)N([C@H](COCc2cccc(Cl)c2)Cc2ccccc2)CC1 | n | n | 20 | n | x | n | n
